A549 viability = Nrf2 qHTS screen for inhibitors: counterscreen for cytotoxicity; actives 0.16% (n = 390,000); A549 ARE-Fluc cells, CellTiter-Fluor viability, 18-24 h; Potency, µM (series often up to 46 µM), without a hit: at the top dose activity change, negative = cytotoxicity, hits mostly inhibitors; further: potency means the concentration at half of the fitted maximal effect
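Cytotoxicity counterscreen: CellTiter-Fluor fluorescence was measured in A549 ARE_Fluc cells after 18-24 h of compound exposure in a concentration series. The subsequent BugLite luminescent read reports ARE-luciferase activity.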
PI4K2A block = qHTS for small molecular inhibitors of PI4K2A; Phosphatidylinositol 4-kinase type 2-alpha (Homo sapiens), Q9BTU6; purified PI4K2A, ADP-Glo luminescence, 1 h; stronger effect = lower value; activity change, negative = inhibition, % at 76.9 µM; actives 0.13% (n = 420,000); in the data active means activity change below about -50%; inconclusive means mostly about -30% to -49%;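 further: -100% = wells without enzyme as full effect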
Target sequence (Q9BTU6 whole entry, looked up): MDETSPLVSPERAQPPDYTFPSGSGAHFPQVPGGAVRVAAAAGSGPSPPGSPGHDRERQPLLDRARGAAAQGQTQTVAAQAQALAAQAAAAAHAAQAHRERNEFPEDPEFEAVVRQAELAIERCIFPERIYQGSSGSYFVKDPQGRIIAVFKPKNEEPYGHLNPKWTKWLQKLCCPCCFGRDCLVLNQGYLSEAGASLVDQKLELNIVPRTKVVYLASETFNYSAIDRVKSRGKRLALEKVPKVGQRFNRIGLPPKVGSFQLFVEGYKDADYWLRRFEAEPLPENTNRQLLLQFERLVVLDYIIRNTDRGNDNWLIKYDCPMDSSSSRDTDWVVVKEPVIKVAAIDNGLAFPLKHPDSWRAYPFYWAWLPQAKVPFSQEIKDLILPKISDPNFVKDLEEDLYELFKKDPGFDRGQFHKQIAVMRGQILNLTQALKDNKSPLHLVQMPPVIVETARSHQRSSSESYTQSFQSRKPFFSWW
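In this quantitative HTS, ADP production by PI4K2A was quantified luminescently after 1 h at ambient temperature; 100 microM adenosine served as plate-quality control.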
KB-3-1 cytotox = qHTS assay for MDR1-selective chemotherapeutics: Primary screen using the parental adenocarcinoma cell KB-3-1; KB-3-1 viability, CellTiter-Glo ATP luminescence, 72 h; actives 1.4% (n = 400,000); Potency, µM (highest dose often 46.1 µM), most hits filed as cytotoxic; AID 1347075, 2019; further: potency means the concentration at half of the fitted maximal effect; nearly all actives have a fitted effect of over 60% in size
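Cells are dispensed, compounds pinned in, plates held at 37 °C for 72 h, then CellTiter-Glo is added and luminescence read after 10 minutes. Cell line: parental KB-3-1 in phenol-red-free DMEM, 10% FBS.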
Nrf2 block = Nrf2 qHTS screen for inhibitors; Potency, µM (series often up to 46 µM), for inactives: at the highest dose activity change, negative = inhibition, most hits filed as inhibitors; AID 504444, 2011; A549 ARE-Fluc reporter, luciferase luminescence, 18-24 h; actives 2.1% (n = 360,000); further: potency means the concentration at half of the fitted maximal effect; nearly all actives have a fitted effect of over 60% in size
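Cells were seeded and rested 2 h, then exposed to compounds for 18-24 h. CellTiter-Fluor was read first as a viability measure. BugLite was added 15 min before the final luminescent read of ARE-luciferase activity in A549 cells.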
Giardia kill = Small Molecules that selectively kill Giardia lamblia: qHTS; AID 540267, 2011; Giardia lamblia trophozoite viability; activity change, % at 7.66 µM, hits read low; actives 0.15% (n = 340,000); in the data active means activity change below about -80%; inconclusive means between about -30% and that limit;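 further: parasites exposed to compound for two days anaerobically before the ATP read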
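Anaerobic 48 hrs incubation at 37 deg C of 100 trophozoites/well with test compounds; ATPLite 1-Step luminescence, 15-30 min RT, reports cellular ATP as viability.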
KB-V1 cytotox = qHTS assay for MDR1-selective chemotherapeutics: Primary screen using the drug-selected MDR subline cells KB-V1; KB-V1 MDR cells viability, CellTiter-Glo, 72 h; Potency, µM (series often up to 46.1 µM), hits mostly cytotoxic; actives 3.4% (n = 400,000); AID 1347076, 2019; further: potency means the concentration at half of the fitted maximal effect; nearly all actives have a fitted effect of over 60% in size
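Potencies derive from concentration-effect curves fitted to normalized luminescence (CellTiter-Glo) of KB-V1 cells treated for 72 h at 37 degrees C in phenol-red-free DMEM containing 10% FBS.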
* marks the source's active call; other numbers are inactive results; i = inactive; ? = inconclusive; . = no result given. Only some compounds are listed: those with a hit (about 5.7% of all), similar ones and a draw of the others. Unless noted, the call rests on the fitted dose curve; in most records, active means well fitted curve in the direction sought with a large enough effect; inconclusive means small, poorly fitted or top-dose-only effect, or another doubt; inactive means no such curve, though single readings can be large; an effect the other way counts as inactive or inconclusive. Unless noted, on the % scale 0 is the no-effect control and ±100 the full control effect.

SMILES	A549 viability	PI4K2A block	KB-3-1 cytotox	Nrf2 block	Giardia kill	KB-V1 cytotox
O=C(CCSc1nnc(-c2ccncc2)o1)Nc1cccc(Cl)c1	-4%	-2	i	21µM*	-5	?
Cc1ccc(S(=O)(=O)N(C)S(=O)(=O)c2ccc(C)cc2)cc1	4%	0	?	23µM*	7	i
CCN(CC)C(=O)Oc1ccc2c(=O)c(-c3ccccc3)coc2c1	-19%	-26	i	?	-2	21µM*
CCOc1ccc(-n2c(SCC(=O)c3ccc4ccccc4c3)nnc2-c2ccc(OC)cc2)cc1	.	-1	.	.	.	.
O=C(NCc1ccco1)C1CC(c2ccc(Cl)c(Cl)c2)=NO1 (centres undefined)	0%	3	i	0%	-7	i
Cn1c(=O)n(C)c2cc(NC(=O)COc3ccc(Cl)cc3)ccc21	1%	0	i	16µM*	8	?
COc1cc(C(=O)NCCCNc2ccc([N+](=O)[O-])cc2)cc(OC)c1OC	-14%	0	i	7%	12	21µM*
C=CCNC(=O)CSc1nc2cc(C(=O)OCC)ccc2n1CC	?	2	i	17%	2	i
COc1ccc(/C=N\n2nnc3ccccc32)cc1	0%	-59*	i	?	-5	i
Cn1nc(C(=O)NCc2ccc(F)cc2)c2c1-c1ccccc1S(=O)(=O)C2	-10%	-1	i	10µM*	-14	i
CC(=O)Nc1cccc(OCCOc2cccc([N+](=O)[O-])c2)c1	13%	0	i	?	21	i
COc1ccc2cc3cc(C(=O)NCc4cccs4)oc3nc2c1	-6%	-24	4.6µM*	?	4	?
CC1Cc2ccccc2N1C(=O)COC(=O)c1c2c(nc3ccccc13)CCCCC2 (centres undefined)	-18%	-4	?	?	-28	9.2µM*
CCCOc1ccc(NC(=O)C2CC(=O)N/C(=N/N=C(\C)CCc3ccc4c(c3)OCO4)S2)cc1 (centres undefined)	1%	-3	i	6%	-9	i
Cn1c(=O)n(C)c2cc([N+](=O)[O-])c(N3CCN(S(C)(=O)=O)CC3)cc21	-3%	-8	i	?	10	i
COc1cc(C(=O)NCCOc2cc(C)cc(C)c2)cc(OC)c1OC	-12%	-2	4.6µM*	3%	-16	5.8µM*
COc1ccc2sc(N(Cc3cccnc3)C(=O)c3cccs3)nc2c1	?	0	16µM*	.	.	?
Cc1nc2ccccc2n1Cc1ccccc1Br	1%	-20	i	4%	7	i
Cc1cc(-c2ccc(C)c(S(=O)(=O)N3CCN(c4ccc(F)cc4)CC3)c2)on1	-6%	0	?	8.2µM*	-7	i
Clc1ccc2c(N/N=C/c3ccccc3Br)ccnc2c1	?	3	?	10µM*	?	?
Nc1c(C(=O)N2CCOCC2)sc(=S)n1-c1ccccc1	-11%	2	i	?	6	?
CC(C)(C)OC(=O)N1CCC(N[C@@H](Cc2ccccc2)C(=O)NCCc2c[nH]c3ccccc23)(C(=O)NC2CCCCC2)CC1	.	-1	.	.	.	.
COc1ccc(S(=O)(=O)NC(C)C(=O)Nc2ccccc2C(F)(F)F)cc1 (centres undefined)	1%	0	i	.	5	16µM*
Cc1ccc(CNC(=O)c2ccc(CSCc3ccccc3C)o2)cc1	12%	-3	.	.	.	.
C=CCN1C(=O)/C(=C\C=C2\N(C)c3ccccc3C2(C)C)SC1=S	?	-5	i	-12%	7	i
COc1cc(C(=O)c2ccc3c(c2)OCO3)cc(OC)c1OC	-16%	0	4.6µM*	10%	-6	3.3µM*

Bioassay records deposited in PubChem BioAssay by National Center for Advancing Translational Sciences (NCATS).
